D2 antagonist = HTS Assay for Allosteric Antagonists of the Human D2 Dopamine Receptor: Primary Screen for Antagonists; D(2) dopamine receptor (Homo sapiens), P14416; HEK293 TREx D2 cells, calcium flux, dopamine EC80; inhibition, % at 10 µM; hit rate 2% among 340,000; in the data active = inhibition above about 30%; inactive = below that, where a call was filed
Target sequence (P14416 whole entry, looked up): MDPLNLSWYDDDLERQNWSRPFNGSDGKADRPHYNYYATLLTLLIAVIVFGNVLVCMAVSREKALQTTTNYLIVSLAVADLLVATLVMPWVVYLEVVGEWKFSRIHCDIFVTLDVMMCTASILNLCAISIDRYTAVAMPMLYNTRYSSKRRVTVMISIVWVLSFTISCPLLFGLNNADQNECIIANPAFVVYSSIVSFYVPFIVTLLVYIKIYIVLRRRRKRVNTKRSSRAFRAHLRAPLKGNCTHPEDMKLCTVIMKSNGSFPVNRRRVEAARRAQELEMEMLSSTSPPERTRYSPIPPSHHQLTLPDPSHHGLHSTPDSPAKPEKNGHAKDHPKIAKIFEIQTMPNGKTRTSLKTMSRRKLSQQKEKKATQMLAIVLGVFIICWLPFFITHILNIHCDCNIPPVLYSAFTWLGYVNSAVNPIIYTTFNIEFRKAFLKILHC
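HEK293 T-REx D2 cells, tet-induced, calcium dye no-wash. Cpd pintool add, 180 s kinetic, then EC80 DA, 180 s kinetic. Ca flux read.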
D2 PAM-1 = Beta-Arrestin HTS for Positive Allosteric Modulators of the Human D2 Dopamine Receptor: Potentiators | D(2) dopamine receptor (Homo sapiens), P14416 | DiscoveRx D2 beta-arrestin cells, luminescence, 90 min; 100% = 57 uM dopamine signal | potentiation, % (test concentration not listed) | hit rate 0.23% among 360,000 | AID 624464, 2012; in the data active = potentiation above about 50%; inconclusive = mostly about 30% to 49%
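D2 cells co-treated with compound plus 50 nM dopamine (EC20) for 90 min at 37 deg C to detect potentiation. Beta-arrestin recruitment was read as enzyme-fragment luminescence after 1 h at ambient temperature. Full response was set by 57 uM dopamine.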
D2 PAM-2 = HTS Assay for Positive Allosteric Modulators of the Human D2 Dopamine Receptor: Primary Screen for Potentiators. D(2) dopamine receptor (Homo sapiens), P14416. HEK293 T-REx D2, calcium flux, EC20 dopamine potentiation. potentiation, % at 10 µM. hit rate 0.34% among 340,000;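 active = potentiation over 3 SD above the plate norm, cut at about 30% in these data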
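Tetracycline-induced Hek293 Trex D2 cells, force-coupled to calcium, loaded with no-wash calcium dye. Compound added with 180 s kinetic read for agonism, then EC20 dopamine and a further 180 s read for potentiation.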
D2 ag-1 = HTS Assay for Allosteric Agonists of the Human D2 Dopamine Receptor: Primary Screen for Agonists; D(2) dopamine receptor (Homo sapiens), P14416; HEK293 T-REx D2 cells, calcium flux agonist mode; activation, % at 2 µM; hit rate 0.53% among 340,000; AID 485358, 2010;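 active = activation over 3 SD above normal in the single-dose calcium agonist read, cut at about 30% in these data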
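In this primary screen, compounds producing a positive calcium signal within 180 s of addition to tetracycline-induced, force-coupled HEK293 Trex D2 cells are flagged; cells are dye-loaded with a no-wash calcium kit beforehand.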
D2 ag-2 = Beta-Arrestin HTS for Positive Allosteric Modulators of the Human D2 Dopamine Receptor: Agonists. hit rate 0.084% among 360,000. DiscoveRx PathHunter D2 beta-arrestin, luminescence, 90 min; 100% = 57 uM dopamine signal. activation, % (concentration not given with the values). D(2) dopamine receptor (Homo sapiens), P14416; in the data active = activation above about 40%; inconclusive = between about 15% and that limit
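Agonist mode: compounds alone added to overnight-plated D2 PathHunter cells for 90 min at 37 C, with 57 uM final dopamine (EC100) defining full response. Beta-arrestin recruitment detected by chemiluminescent reagent, read after 1 h at ambient temperature.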
D3 arrestin ag = qHTS of D3 Dopamine Receptor Agonist: D3 Dopamine Receptor B-arrestin Agonist Confirmatory Assay; DiscoveRx D3 beta-arrestin cells, luminescence, 90 min; hit rate 4% among 2,300; AID 720506, 2013; Potency, µM (series often up to 76.9 µM), most hits filed as activators; shares compounds with D2 ag-1; note: nearly all actives have a fitted effect of over 70% in size
D2 ag-3 = qHTS of D3 Dopamine Receptor Agonist: D2 Dopamine Receptor B-arrestin Agonist Counterscreen; DiscoveRx PathHunter D2 beta-arrestin, luminescence, 90 min; response scale: percent relative to full dopamine signal; AID 720507, 2013; Potency, µM (doses to about 76.9 µM), most hits filed as activators; hit rate 5.9% among 2,300; shares compounds with D2 ag-1; note: nearly all actives have a fitted effect of over 70% in size
Of the large screens only hits and unclear results are named; the others gave an inactive call (follow-up assays come after a bar, where shown). Shown are actives, neighbours in structure and some others; about 2.4% of the full set was active somewhere. Unless noted, calls come from the whole dose curve; as a rule, active = well fitted activation curve with a large enough effect; inconclusive = small, poorly fitted or top-dose-only effect; inactive = flat fitted curve, though single readings scatter.

O=C(CCN1CCN(c2ccccc2)CC1)Nc1ccc(OCc2ccccc2)cc1	D2 antagonist 65, D2 ag-1 53 | D3 arrestin ag inconclusive | D2 ag-3 inconclusive
COc1ccc(CN2CCN(C(=O)c3ccc(S(=O)(=O)N4CCCCCC4)cc3)CC2)cc1	none (no result: D2 antagonist, D2 PAM-2, D2 ag-1) | D3 arrestin ag inactive | D2 ag-3 inactive
Cc1ccc(S(=O)(=O)N2CCOC2CNC(=O)C(=O)NCc2ccc3c(c2)OCO3)cc1 (stereo not given)	D2 antagonist 66 | D3 arrestin ag inactive | D2 ag-3 inactive
CC(c1ccccc1)n1cc(C(=O)NCCN2CCOCC2)nn1 (stereo not given)	none
Cc1nn(Cc2ccc(Cl)c(Cl)c2)c(C)c1NC(=O)c1noc2c1CCc1ccccc1-2	none (no result: D2 antagonist, D2 PAM-1, D2 ag-2)
O=C(COc1ccccc1Cl)NNC(=O)Cn1[nH]c(=O)c2ccccc2c1=O	none | D3 arrestin ag inactive | D2 ag-3 inactive
CCOC(=O)c1[nH]c(C)c(C(=O)N2CCN(c3ccccc3)CC2)c1C	D2 ag-1 31 | D3 arrestin ag inactive | D2 ag-3 inactive
O=C(NCCCN1CCCCC1)c1ccc2c(c1)NC(=O)c1ccccc1S2	none
O=C(c1ccccc1)N1CCN(CC#Cc2ccccc2)CC1	none (no result: D2 antagonist, D2 ag-1) | D3 arrestin ag inconclusive | D2 ag-3 inactive
O=C(O)/C=C/C(=O)NCCc1ccc(Cl)cc1	none
Cc1cc(=O)oc2cc(OCC(O)CN3CCN(c4ccccc4)CC3)ccc12 (stereo not given)	D2 antagonist 72, D2 ag-1 90, D2 ag-2 52 | D3 arrestin ag inactive | D2 ag-3 inconclusive
CCCc1ccc(OCC(O)CN2CCN(c3ccccc3)CC2)cc1 (stereo not given)	D2 antagonist 69, D2 ag-1 62, D2 ag-2 inconclusive | D3 arrestin ag inactive | D2 ag-3 inconclusive
C[C@H]1O[C@@H](O[C@H]2CC[C@@]3(C)C(CC[C@]4(C)C3C=C[C@]35OC[C@@]6(CCC(C)(C)C[C@H]63)[C@@H](O)C[C@]54C)[C@]2(C)CO)[C@H](O)[C@@H](O[C@@H]2O[C@H](CO)[C@@H](O)[C@H](O)[C@H]2O)[C@H]1O (stereo not given in full)	none (no result: D2 antagonist, D2 PAM-2, D2 ag-1)
COc1cc(CNCCCN2CCOCC2)ccc1OCC(=O)NC(C)(C)C	none
COc1ccc(CNS(=O)(=O)c2cc3c(cc2Cl)N(C(C)=O)CCO3)cc1	none (no result: D2 antagonist, D2 PAM-1, D2 ag-2)
O=C1C2CC=CCC2C(=O)N1c1ccc(N2CCN(c3ccccn3)CC2)c([N+](=O)[O-])c1 (stereo not given)	none | D3 arrestin ag inconclusive | D2 ag-3 inactive
CCc1ccc(OCC(O)CN2CCN(c3ccccc3)CC2)cc1 (stereo not given)	D2 antagonist 109, D2 ag-1 74, D2 ag-2 inconclusive | D3 arrestin ag inconclusive | D2 ag-3 inconclusive
CC(C)(C)C(=O)NC(=S)NNC(=O)c1sc2ccccc2c1Cl	D2 antagonist 57, D2 ag-1 146 | D3 arrestin ag inactive | D2 ag-3 inactive
Cc1cccc(NC(=O)C2CCC(CNS(=O)(=O)c3ccc(Br)s3)CC2)c1 (stereo not given)	none (no result: D2 antagonist, D2 PAM-1, D2 ag-2)
COc1ccccc1N1CCN(CC(O)COc2ccc3c(C)cc(=O)oc3c2)CC1 (stereo not given)	D2 antagonist 72, D2 ag-2 inconclusive | D3 arrestin ag inactive | D2 ag-3 inactive
O=C(CN1CCN(c2ncccn2)CC1)Nc1ccccc1-n1cccc1	D2 ag-1 37.9 | D3 arrestin ag inactive | D2 ag-3 inactive
Cc1ccc(CN=c2c([N+](=O)[O-])nn(-c3ccc(Cl)cc3)n2O)cc1	none
CCc1ccccc1NC(=O)CCCN1C(=O)c2cccnc2C1=O	D2 ag-1 41 | D3 arrestin ag inactive | D2 ag-3 inactive
Cc1cc(=O)n2nc(N3CCC(C(=O)N4CCN(c5ccccc5)CC4)CC3)sc2n1	none | D3 arrestin ag inconclusive | D2 ag-3 inactive
COc1ccc(CCNC(=O)COC(=O)c2cccs2)cc1OC	none

Bioassay records deposited in PubChem BioAssay by National Center for Advancing Translational Sciences (NCATS).
